Legend:
Assay in all cases: PBM binding z-score (relative to random genomic background probes); higher = stronger binding; sequences stand for … in GC…GCGATTGACAGCGTAGAATGAAGG
[1] = tested on: FXR:RXRa (NR concentration 270 nM, RXRa partner concentration 90 nM)
Outline: (§1)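 Each nuclear receptor dimer, without ligand, was incubated for 1 h on custom Agilent 4×180K protein-binding microarrays. Binding was detected with antibodies against each partner (one per run), and scanned fluorescence was regression-normalized. The binding z-scores are referenced to random human genomic background probes.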

[2] = tested on: LXRa:RXRa (NR concentration 270 nM, RXRa partner concentration 90 nM)
Outline: as §1

[3] = tested on: LXRa homodimer (NR concentration 270 nM)
Outline: as §1

[4] = tested on: LXRb:RXRa (NR concentration 270 nM, RXRa partner concentration 90 nM)
Outline: as §1

[5] = tested on: LXRb homodimer (NR concentration 270 nM)
Outline: as §1

[6] = tested on: PPARa:RXRa (NR concentration 270 nM, RXRa partner concentration 90 nM)
Outline: as §1

[7] = tested on: PPARg:RXRa (NR concentration 180 nM, RXRa partner concentration 90 nM)
Outline: as §1

[8] = tested on: PPARg:RXRa 270nM:90nM, anti-RXR (NR concentration 270 nM, RXRa partner concentration 90 nM)
Outline: as §1

[9] = tested on: PPARg:RXRa 30nM:10nM, anti-RXR (NR concentration 30 nM, RXRa partner concentration 10 nM)
Outline: as §1

[10] = tested on: PPARg:RXRa 90nM:30nM, anti-RXR (NR concentration 90 nM, RXRa partner concentration 30 nM)
Outline: as §1

[11] = tested on: PPARg:RXRa DBDmut IVT, anti-RXR (DBD mutation: RXRa K156A/R161A, NR concentration 270 nM, RXRa partner concentration 90 nM)
Outline: as §1

[12] = tested on: PPARg:RXRa IVT, anti-PPARg (NR concentration 270 nM, RXRa partner concentration 90 nM)
Outline: as §1

[13] = tested on: PPARg DBDmut:RXRa IVT, anti-PPARg (DBD mutation: PPARg1 K132A/R137A, NR concentration 270 nM, RXRa partner concentration 90 nM)
Outline: as §1

[14] = tested on: PPARg DBDmut IVT, anti-PPARg (DBD mutation: PPARg1 K132A/R137A, NR concentration 270 nM)
Outline: as §1

[15] = tested on: PPARg homodimer (NR concentration 180 nM)
Outline: as §1

[16] = tested on: PXR:RXRa (NR concentration 270 nM, RXRa partner concentration 90 nM)
Outline: as §1

[17] = tested on: PXR homodimer (NR concentration 270 nM)
Outline: as §1

[18] = tested on: RARa:RXR (NR concentration 270 nM, RXRa partner concentration 90 nM)
Outline: as §1

[19] = tested on: RARa homodimer (NR concentration 270 nM)
Outline: as §1

[20] = tested on: RARb:RXRa (NR concentration 270 nM, RXRa partner concentration 90 nM)
Outline: as §1

Sequence	PBM binding z-score [1]	PBM binding z-score [2]	PBM binding z-score [3]	PBM binding z-score [4]	PBM binding z-score [5]	PBM binding z-score [6]	PBM binding z-score [7]	PBM binding z-score [8]	PBM binding z-score [9]	PBM binding z-score [10]	PBM binding z-score [11]	PBM binding z-score [12]	PBM binding z-score [13]	PBM binding z-score [14]	PBM binding z-score [15]	PBM binding z-score [16]	PBM binding z-score [17]	PBM binding z-score [18]	PBM binding z-score [19]	PBM binding z-score [20]
CCTCGGAGGACAGAAGGTCAGGGCTGTCCGCTTT	1.42	1.47	0.0831	1.07	-1.01	2.17	-0.206	1.07	-0.426	0.349	-0.131	0.148	-1.5	-1.83	1.43	1.65	-0.651	2.13	0.0268	3.47
CTATCAAGGTGAACAAGGTCGTTGATTACTATTC	1.16	1.14	-0.163	1.54	-0.39	2.47	1.53	1.51	0.103	0.808	3.58	3.69	0.759	0.594	0.866	2.7	2.19	2.38	0.109	2.22
TAGCCTAGGTCATGGGCCAGCATACCACGCGAAC	4.04	3.14	0.0336	2.05	-0.463	3.9	3.38	3.53	1.26	2.69	1.68	3.04	0.798	-0.0378	1.22	1.38	-0.554	2.74	-0.41	3.79
CGTCCAAGGTCAAGGTCAGTGTAAGAGACTCGAA	7.52	5.66	1.6	4.66	0.633	5.87	6.25	6.02	2.39	4.8	3.46	4.48	2.06	0.0248	3.45	5.09	1.07	5.28	2.14	5.47
CCTCGGAGGACAGAAGGTGAGAGCTGTCCGCTTT	0.177	0.159	-0.939	-0.679	-0.923	-0.0914	-0.442	-0.325	-0.929	-0.465	-0.327	0.0317	-1.56	-1.59	0.19	-0.301	-0.684	0.317	-0.413	1.09
TAGCCTAGGTCAGTGGGCCAGTATAGTACGCATC	0.672	0.503	-0.786	0.274	-0.999	2.11	2.47	2.57	0.337	1.47	2.3	3.72	-0.247	0.15	0.486	0.1	-0.662	0.533	-1.07	3.01
ACATGTAGGTTACATCCGGGTCATTCAGGCTATG	2.53	4.55	1.49	3.15	1.14	4.15	4.27	3.99	1.47	2.91	6.27	6.09	4.52	4.01	3.27	3.95	2.86	3.98	0.622	2.43
TCTATTTGGTCACGGAGGTCACACACGACGGGTA	3.93	3.92	3.39	3.88	2.63	4.23	4.04	4.8	4.57	4.77	2.53	4.35	4.5	3.22	3.91	4.86	2.58	4.88	2.06	4.21
ACGGACAGGTGAGTGAAGGTAACTCAGCTGGACG	0.715	0.141	-0.591	-0.294	-0.864	0.253	0.452	0.12	-0.363	0.0719	0.373	0.578	-0.111	-0.701	-0.338	-0.142	-0.376	0.477	-0.21	0.913
GCATATAGGTAAGACAAGGTGAAAGTCCGATTGT	0.406	-0.0572	-0.498	-0.135	-0.674	1.06	0.917	0.84	0.112	0.746	3.48	2.15	0.16	0.225	0.496	0.219	-0.205	1.44	-0.191	0.391
CCTACTGGGCCATTCCGAGGTCATTGATCATATG	2.71	3.36	4.85	3.28	0.27	3.5	1.58	2.59	0.281	1.54	4.18	4.34	0.312	-0.485	1.24	4.4	4.22	3.88	0.0189	2.63
CGTCCAAGCTCAAGGTCAGTGAAAGAGACTCGAA	1.45	1.33	0.213	1.25	-0.283	1.93	0.495	1.14	0.132	0.792	-0.0335	0.547	-0.701	-0.496	1.59	1.51	0.437	1.86	0.0805	3.43
CGACCAAGGTCATAGGAGGTCAGTGAAGACAGAT	7.7	7.58	4.51	5.89	0.466	5.7	6.04	5.91	2.45	4.68	3.37	4.52	0.399	-0.258	5.37	6.88	4.39	6.18	2.16	5.22
CCGACTGGGGCAAAGGTTACCTTACTCAGTACGA	1.37	1.71	-0.345	1.98	-1.42	5.37	10.6	9.12	7.96	9.81	5	5.64	0.278	-0.11	1.61	2.22	-0.485	3.41	-0.487	2.19
TCTAGTTGGTCACGGAGGTTACACACGACGGGTA	1.01	1.19	0.54	1.12	0.211	1.96	1.7	2.35	3.22	2.73	2.33	2.95	0.625	0.671	1.64	1.53	0.58	1.77	0.623	2.42

— the supplement of paper PMC6555819
